Shown are actives, neighbours in structure and some others; about 4.1% of the full set was active somewhere.
hgDAF12 agonist = activates the H. glycines DAF-12 receptor ligand-binding domain. 1.8% of 370,000 active. activation, % at 6.8 µM. HEK293 GAL4-hgDAF12 UAS-luciferase reporter, agonist luminescence; normalized to butyrate control;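 active means activation above a cutoff set at the mean of all screened compounds plus 3 SD, cut at about 10% in these data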
DAX1 inh-1 = inhibitors of human orphan nuclear receptor DAX1 (NR0B1); 0.99% of 340,000 active; inhibition, % at 6.75 µM; HEK293 Gal4-DAX1 luciferase reporter, luminescence;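 active means inhibition above the mean over all tested compounds plus 3 SD, cut at about 4.2% in these data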;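 further: inhibition shows as a rise in luminescence from relieved DAX1 repression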
Target sequence (P51843 207-470 limits assumed): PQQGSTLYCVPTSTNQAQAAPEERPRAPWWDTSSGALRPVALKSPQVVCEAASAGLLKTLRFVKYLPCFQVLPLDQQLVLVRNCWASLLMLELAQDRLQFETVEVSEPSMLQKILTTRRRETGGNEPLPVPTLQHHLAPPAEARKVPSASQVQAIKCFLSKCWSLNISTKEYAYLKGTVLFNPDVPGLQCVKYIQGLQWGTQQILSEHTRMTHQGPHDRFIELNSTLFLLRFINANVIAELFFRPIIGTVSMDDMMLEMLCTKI
ssDAF-12 act = activators of S. stercoralis DAF-12 nuclear receptor. 1% of 370,000 active. HEK293 ssDAF-12/GRIP1 lit1-tk-luc reporter, luminescence; % of 3 µM dafachronic acid response. activation, % at 6.8 µM. AID 652126;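 active means activation above the mean over all tested compounds plus 3 SD, cut at about 0.9% in these data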
hcDAF-12 act = activators of H. contortus DAF-12 nuclear receptor; HEK293 hcDAF-12 lit1-tk-luc reporter, luminescence; 0% DMSO, 100% Δ7-dafachronic acid; activation, % at 6.8 µM; 1.4% of 370,000 active; AID 652067;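 active means activation above the mean of all tested compounds plus 3 SD, cut at about 5.5% in these data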
DAX1 inh-2 = DAX1 (NR0B1) inhibition, primary screen; HEK293T StAR-luciferase reporter, SF-1/DAX-1 repression relief; inhibition, % at 6.8 µM; 1.1% of 370,000 active; AID 652010;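 active means inhibition above the mean over all tested compounds plus 3 SD, cut at about 3.6% in these data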;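 further: higher inhibition means more luminescence from relief of DAX-1 repression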
DAX1 conf = confirmation of human DAX1 (NR0B1) inhibitors; shares compounds with DAX1 inh-2; HEK293T StAR-promoter luciferase reporter, SF-1/DAX-1 repression; inhibition, % at 6.8 µM; 87% of 2,400 active; AID 652134;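 active means inhibition above the average of every tested compound plus 3 SD, cut at about 3.8% in these data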;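 further: active compounds raise luminescence by relieving repression of the StAR reporter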
SF1 AF2mut Luc = counter-screen for DAX1 inhibitors: nonselective inhibitors with SF-1 AF2 mutant | shares compounds with DAX1 inh-2 | HEK293 StAR-luciferase, luminescence | inhibition, % at 6.8 µM | 78% of 2,400 active;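 active means inhibition above the mean of all tested compounds plus 3 SD, cut at about 3% in these data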
Large screens that a line does not name were inactive (follow-up assays come after a bar, where shown).

CCN(C(=O)c1cc2c(=O)n3ccccc3nc2n1C)C1CCCCC1	DAX1 inh-2 4.9 | DAX1 conf 4.6 | SF1 AF2mut Luc inactive
CN(C(=O)c1cc2c(=O)n3ccccc3nc2n1C)C1CCCCC1	DAX1 inh-2 10.4 | DAX1 conf 12.0 | SF1 AF2mut Luc 6.3
Cc1cc(C)n(-c2ccc(C(=O)Nc3ccccn3)cc2)n1	hgDAF12 agonist 12.3, DAX1 inh-2 4.7 | DAX1 conf 11.1 | SF1 AF2mut Luc 5.4
c1cc(-c2cccs2)nc(-c2cccs2)c1	none
COC(=O)c1ccc2c(c1)c(C#Cc1ccccc1)c(-c1ccccc1)n2C	DAX1 inh-2 4.7 | DAX1 conf inactive | SF1 AF2mut Luc inactive
CS(=O)(=O)c1cccc(C(=O)Nc2ccc(-c3nc4ccccc4[nH]3)cc2)c1	DAX1 inh-2 7.2 | DAX1 conf 6.7 | SF1 AF2mut Luc inactive
COc1ccc(Cc2nc3ccc(C(=O)N4CCOCC4)cc3o2)cc1	DAX1 inh-2 5.4 | DAX1 conf 7.4 | SF1 AF2mut Luc 3.8
Cn1[nH]c2c(c1=O)[C@H](c1ccc(F)cc1)O[C@H](CCc1ccccc1)C2	none (no result: DAX1 inh-1)
CC(=O)Nc1nnc(COc2ccccc2)s1	none
N#C/C(=N\Nc1ccccc1)C(=N)N1CCOCC1	none
Cc1ccccc1C(=O)NC1CCCCN(Cc2cccc(F)c2)C1=O (stereo unspecified)	none (no result: DAX1 inh-1)
O=C1c2ccccc2/C(=C\c2ccc(Br)nc2)N1c1ccccc1	none (no result: DAX1 inh-1)
CCc1ccc(C(=O)NCC2(c3ccccc3)CCOCC2)o1	hgDAF12 agonist 13.4, DAX1 inh-2 4.6 | DAX1 conf 6.7 | SF1 AF2mut Luc 3.4
Cc1nnc(NC(=O)c2nc(S(=O)(=O)Cc3ccccc3)ncc2Cl)s1	DAX1 inh-2 5.6 | DAX1 conf inactive | SF1 AF2mut Luc inactive
CC1=C(C(=O)NCCN2CCOCC2)C2(CCC(C)CC2)OC1=O (stereo unspecified)	none
O=C(Nc1ccccc1Oc1ccccc1)NC1CCCCN(Cc2ccc(Cl)cc2)C1=O (stereo unspecified)	none (no result: DAX1 inh-1)
Cc1ccc2c(c1)-c1c(cnn1CC(=O)NCCc1ccc(O)cc1)CO2	none (no result: DAX1 inh-1)
OC[C@H]1O[C@H](c2nc(-c3nc(-c4cccs4)no3)cs2)C[C@@H]1O	hgDAF12 agonist 11.8, DAX1 inh-2 4.8 (no result: DAX1 inh-1) | DAX1 conf 5.7 | SF1 AF2mut Luc inactive
CN(C)CCNC(=S)Nc1ccc(-c2nc3ccccc3[nH]2)cc1	hgDAF12 agonist 12.8, DAX1 inh-2 5.0 | DAX1 conf 12.3 | SF1 AF2mut Luc 8.7
O=S1(=O)c2c(cccc2N2CC[C@@H](O)C2)O[C@@H]2CCN1C2	none (no result: DAX1 inh-1)
COc1cc2c(cc1NC(=O)CSc1nnc(-c3cnccn3)n1-c1ccc(C)cc1)oc1ccccc12	none (no result: DAX1 inh-1)
COc1ccccc1-c1nnc2n1N=C(c1ccc3c(c1)OCO3)CS2	DAX1 inh-2 4.7 (no result: DAX1 inh-1) | DAX1 conf 10.9 | SF1 AF2mut Luc inactive
O=C(O)c1cccc(N/N=C/c2ccc(F)c(F)c2)c1	DAX1 inh-2 5.0 | DAX1 conf 11.5 | SF1 AF2mut Luc 7.2
CC(=O)Nc1ccc(-c2ccnc3c2CC(C(=O)NCCc2ccccc2)O3)cc1 (stereo unspecified)	none (no result: DAX1 inh-1)
O=C(Nc1cccc([N+](=O)[O-])c1)OCc1ccc2c(c1)OCO2	none (no result: DAX1 inh-1)
COc1ccc(CNS(=O)(=O)c2cc3c(cc2Br)CC(C)N3C(C)=O)cc1 (stereo unspecified)	none (no result: DAX1 inh-1)
O=c1oc2cc(O)ccc2cc1-c1nc2ccccc2o1	DAX1 inh-2 5.4 (no result: DAX1 inh-1) | DAX1 conf 6.4 | SF1 AF2mut Luc 3.3
CC(C)c1[nH]nc2c1C(c1cccc(C(F)(F)F)c1)NC2=O (stereo unspecified)	none (no result: DAX1 inh-1)
O=c1c2ccccc2n(Cc2ccccc2)n1[C@@H](Cc1ccccc1)Cn1cc(C2CCCC2)nn1	none (no result: DAX1 inh-1)
Cc1ccc(OCc2cc(C(=O)N3CC4C[C@@H]5CC3C[C@H](C4)C5)no2)cc1C	hgDAF12 agonist 11.0, DAX1 inh-2 5.2 | DAX1 conf inactive | SF1 AF2mut Luc 3.6
CCCCCCC[C@@H](C/C=C/CCC(=O)N(C)C/C(=C/Cl)C/C(=C\C(=O)N1CC(OC)=CC1=O)OC)OC	DAX1 inh-2 19 | DAX1 conf 6.2 | SF1 AF2mut Luc inactive
O=S1(=O)CCSC[C@@H](CN2CCN(c3ccccc3)CC2)N1	none (no result: DAX1 inh-1)
CC(c1ccccn1)N(C)C(=O)c1ccc2nc(Cc3ccccc3F)oc2c1 (stereo unspecified)	DAX1 inh-2 4.8 | DAX1 conf 5.3 | SF1 AF2mut Luc 4.4
O=C(c1ccc2nc(Cc3ccccc3F)oc2c1)N1CC[C@H](O)C1	DAX1 inh-2 6.2 | DAX1 conf 5.9 | SF1 AF2mut Luc inactive
CN(C)c1cccc(C(=O)NC2CCCCCC2)c1	none
C/C(=N/NC(=O)c1ccoc1C)c1cccs1	DAX1 inh-2 7.8 (no result: DAX1 inh-1) | DAX1 conf 12.2 | SF1 AF2mut Luc 7.3
O=C(O)/C=C/c1cnn(-c2ccccc2)c1	DAX1 inh-2 5.0 | DAX1 conf 7.3 | SF1 AF2mut Luc 3.5
CC(=O)Nc1sc2c(c1-c1nc3ccccc3s1)CCCNC2	none (no result: DAX1 inh-1, DAX1 inh-2)
CCCCN1CN2Cc3ccccc3C2CS1(=O)=O (stereo unspecified)	none (no result: DAX1 inh-1)
O=C(Nc1c(-c2ccccc2)nc2ncccn12)c1ccc(F)cc1	none (no result: DAX1 inh-1)
COc1ccc2c(c1)CCCN2C(=O)C1CCCN(S(=O)(=O)c2cccs2)C1 (stereo unspecified)	none (no result: DAX1 inh-1)
O=C(C[n+]1ccc2ccccc2c1)c1ccc2ccc3ccccc3c2c1	DAX1 inh-2 5.3 (no result: DAX1 inh-1) | DAX1 conf inactive | SF1 AF2mut Luc inactive
CC(=O)Nc1ccc(-c2ccnc3c2CC(C(=O)NCc2ccco2)O3)cc1 (stereo unspecified)	DAX1 inh-2 4.7 (no result: DAX1 inh-1) | DAX1 conf 11.5 | SF1 AF2mut Luc inactive
COc1ccc(CNS(=O)(=O)CC2NCc3cc(OC)ccc32)cc1 (stereo unspecified)	none (no result: DAX1 inh-1)
CCCCN1CC(N2CCCC2)CS1(=O)=O (stereo unspecified)	none (no result: DAX1 inh-1)
COC(=O)c1cc2c(c3c4cc(C)ccc4n(S(=O)(=O)c4ccc(C)cc4)c13)C(=O)N(Cc1ccc(C(F)(F)F)cc1)C2	none (no result: DAX1 inh-1)
CCCN1CCN(CCCNC(=O)C(CC)n2nc(C)c3sc4ccccc4c3c2=O)CC1 (stereo unspecified)	DAX1 inh-2 5.3 | DAX1 conf inactive | SF1 AF2mut Luc 4.3
Oc1[nH]c2ccccc2c1N=Nc1c(F)c(F)c(Cl)c(F)c1F	none

High-throughput results deposited in PubChem by The Scripps Research Institute Molecular Screening Center.
